In PubChem BioAssay (NCI):
Compounds without any hit were thinned out: in the full panel of roughly 83,000, 20% have a hit.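 Treatment: one concentration, 48 hours, 96-well format. Scoring: percent growth, with anything below 10 considered active.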 Active and inactive are the calls of the source.

tested on: MDA-MB-231 breast; test: NCI-60 one-dose screen, 48 h (100 = growth as untreated, 0 = no growth, -100 = all killed); conditions: 10 µM

Row | SMILES | growth
1 | CN(C)CCOc1nc2ccccc2c2c1-c1ccc(Cl)cc1C2=O | 14.8% (inactive)
2 | CCOC(=O)C(CSC(c1ccccc1)(c1ccccc1)c1ccccc1)NC(=O)C(CSC(c1ccccc1)(c1ccccc1)c1ccccc1)NC(c1ccccc1)(c1ccccc1)c1ccccc1 (stereo not drawn) | 108% (inactive)
3 | O=C1OCC2=C1C(c1cccc(Cl)c1)c1cc3c(cc1N2CCO)CCC3 (stereo not drawn) | -19.3% (active)
4 | O=C(Nc1ccc(Cl)cc1)N1NC(c2ccc(Cl)cc2)C=C1c1ccccc1 (stereo not drawn) | 106% (inactive)
5 | S=c1[nH]ccn1-c1c(Cl)cccc1Cl | 102% (inactive)
6 | Cc1ccc(NC(=O)CSc2nc3ccccc3c(=O)n2CCc2ccccc2)c(C(=O)O)c1 | 90.6% (inactive)
7 | O=S(=O)(NCCCNc1nccc(-c2c(-c3ccc(F)cc3)nc3sccn23)n1)c1ccc(F)cc1 | 73.3% (inactive)
8 | CCn1cc(C(=O)O)c(=O)c2cnc(N3CCCC3)nc21 | 106% (inactive)
9 | O=c1c2ccccc2nc(SCCN2CCCCC2)n1CCc1ccccc1 | 66.5% (inactive)
10 | COc1cc2cc3c(nc2cc1OC)CCN3Cc1ccc(NC(=O)c2ccc(Cl)c(C(F)(F)F)c2)cc1 | 85.4% (inactive)
11 | CN(C)C(=S)N/N=C\C=N/NC(=S)N(C)C | 37.3% (inactive)
12 | COc1cc(Cl)cc(-c2nn(-c3cccc(NC(=O)c4ccc(Cl)c(Cl)c4)c3)cc2-c2ccncc2)c1 | 33.9% (inactive)
13 | CCCCCCCCCCCCCCCC(=O)OC1[C@@H](OC(=O)CCCCCCCCCCCCCCC)[C@@H](C(=O)N[C@@H](CCCCN)C(=O)OC)O[C@H]1n1cnc2c(=O)[nH]c(NC(=O)C(C)C)nc21 (stereo partly drawn) | 118% (inactive)
